Experimental data: PubChem BioAssay (NCATS)
Where “and” joins values, the source holds several entries; their conditions need not be identical. Equal entries are not always repeated. Results filed as inconclusive are left out. Calls of active or inactive are those of the source. Unless noted, calls come from the whole dose curve; as a rule, active = well fitted curve in the direction sought with a large enough effect; inconclusive = small, poorly fitted or top-dose-only effect, or another doubt; inactive = no such curve, though single readings can be large; an effect the other way counts as inactive or inconclusive.

Assays:
C33A = assay: Primary qHTS to identify gynecologic anti-cancer compounds using libraries of approved drugs and bioactive compounds (AID 1345084); conditions: Gynecologic cancer cell panel viability, ATPlite luminescence, 48 h; series mostly up to 57.5 µM; note: % is set by controls: 0 for no effect and ±100 for the full control effect; nearly all actives have a fitted effect of over 55% in size
Outline: (§1)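 Luminescence from the ATPlite ATP-monitoring reagent indicates viable cell number; lower signal means cytotoxicity. Cells received compound 16 h after seeding and were exposed for 48 h across five concentrations.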

CAOV3 = assay: as above; conditions: Gynecologic cancer cell panel viability, ATPlite luminescence, 48 h; series mostly up to 57.5 µM
Outline: as §1

CASKI = assay: as above; conditions: Gynecologic cancer cell panel viability, ATPlite luminescence, 48 h; series mostly up to 57.5 µM
Outline: as §1

Es-2 = assay: as above; conditions: Gynecologic cancer cell panel viability, ATPlite luminescence, 48 h; series mostly up to 57.5 µM
Outline: as §1

HeLa = assay: as above; conditions: Gynecologic cancer cell panel viability, ATPlite luminescence, 48 h; series mostly up to 57.5 µM
Outline: as §1

Hek293T = assay: as above; conditions: Gynecologic cancer cell panel viability, ATPlite luminescence, 48 h, control line for the selectivity index; series mostly up to 57.5 µM
Outline: as §1

PA-1 = assay: as above; conditions: Gynecologic cancer cell panel viability, ATPlite luminescence, 48 h; series mostly up to 57.5 µM
Outline: as §1

SKOV3 = assay: as above; conditions: Gynecologic cancer cell panel viability, ATPlite luminescence, 48 h; series mostly up to 57.5 µM
Outline: as §1

Tov-21-G = assay: as above; conditions: Gynecologic cancer cell panel viability, ATPlite luminescence, 48 h; series mostly up to 57.5 µM
Outline: as §1

Tov112D = assay: as above; conditions: Gynecologic cancer cell panel viability, ATPlite luminescence, 48 h; series mostly up to 57.5 µM
Outline: as §1

[1] = Drug repurposing screens with cells derived from glioblastoma tumor samples (AID 1345199); conditions: GBM patient neurospheres viability, ATP luminescence, 48 h; note: % is set by controls: 0 for no effect and ±100 for the full control effect; nearly all actives have a fitted effect of over 40% in size
Outline: (§2)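 Four patient lines of CD133+ GBM neurospheres were screened at several concentrations; hits were retested in those lines plus three slower-growing GBM lines, using 48-hour treatment and ATP-based viability.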

astro = assay: as above; conditions: viability, ATP luminescence, 48 h; series mostly up to 45.9 µM
Outline: as §2

JEG-3 = assay: Primary qHTS to identify gynecologic anti-cancer compounds using libraries of approved drugs and bioactive compounds (AID 1345084); conditions: Gynecologic cancer cell panel viability, ATPlite luminescence, 48 h; series mostly up to 57.5 µM; note: % is set by controls: 0 for no effect and ±100 for the full control effect; nearly all actives have a fitted effect of over 55% in size
Outline: as §1

OV90 = assay: as above; conditions: Gynecologic cancer cell panel viability, ATPlite luminescence, 48 h; series mostly up to 57.5 µM
Outline: as §1

[2] = biological target: Nuclear receptor subfamily 1 group I member 2 (Rattus norvegicus) (UniProt Q9R1A7); assay: qHTS assay for small molecule activators of the rat pregnane X receptor (rPXR) signaling pathway (AID 651751; call rule not given here; note: 0% is about no effect); conditions: rPXR reporter cells, luciferase (One-Glo), 24 h
[3] = qHTS assay for small molecule activators of the human pregnane X receptor (PXR) signaling pathway (AID 720659; call rule not given here; note: 0% is about no effect); conditions: DPX-2 HepG2 CYP3A4-luciferase, 24 h; series mostly up to 92.3 µM
[4] = at 45.9 µM (top of the series), tumour line B
[5] = at 45.9 µM (top of the series), tumour line D
[6] = at 46 µM (top of the series), tumour line A
[7] = at 46.1 µM (top of the series), tumour line C
[8] = at 20 µM (top of the series), tumour line C
[9] = at 21.2 µM (top of the series), tumour line B
[10] = at 21.3 µM (top of the series), tumour line A
[11] = at 21.2 µM (top of the series), tumour line D

Sequence of Nuclear receptor subfamily 1 group I member 2 (Rattus norvegicus) (Q9R1A7 whole entry, looked up): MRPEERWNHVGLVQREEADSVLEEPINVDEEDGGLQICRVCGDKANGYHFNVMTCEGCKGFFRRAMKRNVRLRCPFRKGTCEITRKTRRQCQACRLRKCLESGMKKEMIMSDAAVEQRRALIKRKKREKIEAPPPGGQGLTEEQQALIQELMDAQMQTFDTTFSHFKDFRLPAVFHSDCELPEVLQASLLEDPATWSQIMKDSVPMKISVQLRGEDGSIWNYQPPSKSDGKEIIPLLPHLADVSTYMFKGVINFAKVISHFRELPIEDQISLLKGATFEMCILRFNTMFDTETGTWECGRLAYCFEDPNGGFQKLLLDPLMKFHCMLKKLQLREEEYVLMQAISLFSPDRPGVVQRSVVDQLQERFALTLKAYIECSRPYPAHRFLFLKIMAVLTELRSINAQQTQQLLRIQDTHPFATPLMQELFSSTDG

CNCc1ccccc1
inactive: outcome (C33A) | outcome (CAOV3) | outcome (CASKI) | outcome (Es-2) | outcome (HeLa) | outcome (Hek293T) | outcome (PA-1) | outcome (SKOV3) | outcome (Tov-21-G) | outcome (Tov112D) | activity, negative = cell killing [1, 4] -13% | activity, negative = cell killing [1, 5] -15.9% | activity, negative = cell killing [1, 6] -19.4% | activity, negative = cell killing [1, 7] -9.99% | outcome (astro)

O=C(O)[C@@H]1[C@H]2C[C@H]3c4[nH]c5ccccc5c4CCN3C[C@@H]2CC[C@@H]1O
inactive: outcome (C33A) | outcome (CAOV3) | outcome (CASKI) | outcome (Es-2) | outcome (HeLa) | outcome (Hek293T) | outcome (JEG-3) | outcome (PA-1) | outcome (SKOV3) | outcome (Tov-21-G) | outcome (Tov112D) | activity, negative = cell killing [1, 8] -17% | activity, negative = cell killing [1, 9] 2.22% | activity, negative = cell killing [1, 10] -34.6%

CC1(c2ccccc2)OC(C(=O)O)=CC1=O (configuration not stated)
inactive: outcome (C33A) | outcome (CAOV3) | outcome (CASKI) | outcome (Es-2) | outcome (HeLa) | outcome (JEG-3) | Potency (OV90) | outcome (SKOV3) | outcome (Tov-21-G) | outcome (Tov112D) | activity, negative = cell killing [1, 4] -1.24% | activity, negative = cell killing [1, 5] -9.61% | activity, negative = cell killing [1, 7] -15.9% | outcome (astro)

OCc1ccc(Cl)cc1Cl
inactive: outcome (C33A) | outcome (CASKI) | outcome (Es-2) | outcome (HeLa) | outcome (Hek293T) | outcome (JEG-3) | Potency (OV90) | outcome (PA-1) | outcome (Tov-21-G) | outcome (Tov112D) | activity, negative = cell killing [1, 4] -6.96% | activity, negative = cell killing [1, 5] -3.9% | activity, negative = cell killing [1, 6] -3.28% | activity, negative = cell killing [1, 7] 6.97%

O=C(O)/C=C/c1ccc(Cn2ccnc2)cc1
inactive: outcome (C33A) | outcome (CAOV3) | outcome (CASKI) | outcome (Es-2) | outcome (HeLa) | outcome (Hek293T) | outcome (JEG-3) | outcome (PA-1) | outcome (SKOV3) | outcome (Tov-21-G) | outcome (Tov112D) | activity, negative = cell killing [1, 8] 0.197% | activity, negative = cell killing [1, 9] -8.95% | activity, negative = cell killing [1, 11] -11.8% | activity, negative = cell killing [1, 10] -28.4% | outcome (astro)

Cc1ncc(CO)c(CN)c1O
inactive: outcome (C33A) | outcome (CAOV3) | outcome (CASKI) | outcome (Es-2) | outcome (HeLa) | outcome (Hek293T) | outcome (Tov-21-G) | outcome (Tov112D) | activity, negative = cell killing [1, 4] 0.478% | activity, negative = cell killing [1, 5] 6.58% | activity, negative = cell killing [1, 6] -23.9% | activity, negative = cell killing [1, 7] -87% | outcome (astro)

OC[C@@H](O)[C@@H](O)[C@H](O)[C@H](O)CO
inactive: outcome (C33A) | outcome (CAOV3) | outcome (CASKI) | outcome (Es-2) | outcome (HeLa) | outcome (JEG-3) | Potency (OV90) | outcome (PA-1) | outcome (SKOV3) | outcome (Tov-21-G) | outcome (Tov112D) | activity, negative = cell killing [1, 4] -7.17% | activity, negative = cell killing [1, 5] -4.25% | activity, negative = cell killing [1, 6] -11.8% | activity, negative = cell killing [1, 7] -0.87% | outcome (astro) | max response [2] -1.36% | outcome [3]

Cc1cccc(C(=O)O)c1O
inactive: outcome (C33A) | outcome (CAOV3) | outcome (CASKI) | outcome (JEG-3) | Potency (OV90) | outcome (PA-1) | outcome (SKOV3) | outcome (Tov112D) | activity, negative = cell killing [1, 4] -1.64% | activity, negative = cell killing [1, 5] -5.93% | activity, negative = cell killing [1, 6] -19.5% | activity, negative = cell killing [1, 7] -18.8% | outcome (astro)

CCCCCCCCCCCCCCCCC(C(=O)O)C(O)(CC(=O)O)C(=O)O (configuration not stated)
inactive: outcome (C33A) | outcome (CAOV3) | outcome (CASKI) | outcome (Es-2) | outcome (HeLa) | outcome (JEG-3) | Potency (OV90) | outcome (PA-1) | outcome (SKOV3) | outcome (Tov-21-G) | outcome (Tov112D) | activity, negative = cell killing [1, 4] -24.2% | activity, negative = cell killing [1, 5] -4.12% | activity, negative = cell killing [1, 6] -28.6% | activity, negative = cell killing [1, 7] -24.9%

CCN[C@H]1CN(CCCOC)S(=O)(=O)c2sc(S(N)(=O)=O)cc21
inactive: outcome (C33A) | outcome (CAOV3) | outcome (CASKI) | outcome (Es-2) | outcome (HeLa) | outcome (Hek293T) | outcome (JEG-3) | Potency (OV90) | outcome (SKOV3) | outcome (Tov-21-G) | outcome (Tov112D) | activity, negative = cell killing [1, 8] -0.607% | activity, negative = cell killing [1, 9] -9.2% | activity, negative = cell killing [1, 11] 8.52% | outcome (astro)

Nc1ccc(S(=O)(=O)c2ccc(N)cc2)cc1
inactive: outcome (C33A) | outcome (CAOV3) | outcome (CASKI) | outcome (Es-2) | outcome (HeLa) | outcome (Hek293T) | outcome (JEG-3) | Potency (OV90) | outcome (Tov-21-G) | outcome (Tov112D) | activity, negative = cell killing [1, 4] -14.4% | activity, negative = cell killing [1, 5] 8.15% | activity, negative = cell killing [1, 6] -30% | activity, negative = cell killing [1, 7] -8.46% | outcome (astro) | max response [2] -2.07% and 2.17% | outcome [3]

CCCCCCCCCCCCCCCCN
inactive: outcome (C33A) | outcome (CAOV3) | outcome (CASKI) | outcome (Es-2) | outcome (HeLa) | outcome (JEG-3) | Potency (OV90) | outcome (PA-1) | outcome (SKOV3) | outcome (Tov-21-G) | outcome (Tov112D) | activity, negative = cell killing [1, 4] -8.19% | activity, negative = cell killing [1, 5] -19.2% | activity, negative = cell killing [1, 7] -20.5% | outcome (astro)

Cc1cc(O)cc(C)c1Cl
inactive: outcome (C33A) | outcome (CAOV3) | outcome (CASKI) | outcome (Es-2) | outcome (HeLa) | outcome (Hek293T) | outcome (JEG-3) | outcome (PA-1) | outcome (SKOV3) | outcome (Tov-21-G) | outcome (Tov112D) | activity, negative = cell killing [1, 4] 0.561% | activity, negative = cell killing [1, 5] -6% | activity, negative = cell killing [1, 6] -20% | activity, negative = cell killing [1, 7] 6.74% | outcome (astro) | max response [2] 1.15% | outcome [3]
